# Active and inactive are the calls of the source.
# Tests used:
# [1] = optical density shifts of acrAB sulA E. coli – strain DRC41, OD650, 48 h, E. coli filamentation inducer project, primary screen (AID 1152); details: higher = more signal, called active from +8 up or from −8 down;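 note: E. coli MC1000 strain DRC41 lacking acrAB efflux pump and sulA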
# [2] = probe aLefty1 binding on compound microarray – biochemical, small-molecule microarray, 635/667 nm fluorescence, primary screen (AID 1153); details: higher = more signal;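 note: score merges spot fluorescence with signal-to-noise ratio from the scanned slide images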
# [3] = plasmodial surface anion channel blockers, osmotic lysis – cell-based, P. falciparum Indochina, OD700, 1 h, primary screen (AID 1154); details: P. falciparum Indochina infected RBC osmotic lysis, higher = more signal, called active from +8 up or from −8 down
# [4] = plasmodial surface anion channel blockers, osmotic lysis – cell-based, P. falciparum Indochina, OD700, 2 h, primary screen (AID 1155);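 note: lysis reports solute entry through the parasite surface anion channel PSAC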; details: P. falciparum Indochina infected erythrocytes, higher = more signal, called active from +8 up or from −8 down
# [5] = changes in parasitized red cell lysis, either direction – P. falciparum Indochina, OD700, 3 h, PSAC antagonist project, primary screen (AID 1156); details: P. falciparum-infected erythrocytes, osmotic lysis, higher = more signal, called active from +8 up or from −8 down
# [6] = plasmodial surface anion channel blockers, osmotic lysis – cell-based, P. falciparum Indochina, OD700, 18 h, primary screen (AID 1157); details: P. falciparum Indochina infected erythrocytes, osmotic lysis OD700, 18 h; higher = more signal, called active from +8 up or from −8 down
# [7] = S6 kinase pathway phospho-S6 level changes – cell-based, A549, cytoblot, luminescence, serum-stimulated, primary screen (AID 1158); details: 5 h, higher = more signal;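 note: serum-stimulated A549 lung adenocarcinoma cells; signal is phosphorylated S6 detected by cytoblot immunostaining with HRP secondary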
# [8] = molecular target: NADPH oxidase 2 (Homo sapiens) (UniProt P04839); test: compounds shifting NOX2 Amplex Red fluorescence – cell-based, HEK293-NOX2, PMA-stimulated, NOX inhibitor project, primary screen (AID 1159); details: 45 min, higher = more signal, called active from +8 up or from −8 down; note: test concentration not given here
# [9] = molecular target: NADPH oxidase 4 (Homo sapiens) (UniProt Q9NPH5); test: compounds shifting NOX4 Amplex Red fluorescence – cell-based, HEK293-NOX4, tetracycline-induced, NOX inhibitor project, primary screen (AID 1160); details: HEK293-NOX4, Amplex Red H2O2 fluorescence, 45 min; higher = more signal, called active from +8 up or from −8 down
# [10] = molecular target: NADPH oxidase 5 (Homo sapiens) (UniProt Q96PH1); test: compounds shifting NOX5 Amplex Red fluorescence – cell-based, HEK293-NOX5, NOX inhibitor project, primary screen (AID 1161); details: HEK293-NOX5, ionomycin, 45 min, higher = more signal
# [11] = compound effects on lung adenocarcinoma cell viability – A549, calcein-AM fluorescence, 48 h, basal, profiling panel (AID 1162); details: higher = more signal; note: test concentration not given here
# [12] = compound effects on differentiated 3T3-L1 adipocyte viability – cell-based, 3T3-L1 adipocytes, calcein-AM fluorescence, 48 h, basal, profiling panel (AID 1163); details: 3T3-L1 adipocytes viability, higher = more signal; note: test concentration not given here
# [13] = compound effects on hepatocellular carcinoma cell viability – HepG2, calcein-AM fluorescence, 48 h, basal, profiling panel (AID 1164); details: higher = more signal; note: test concentration not given here
# [14] = compound effects on multiple myeloma cell viability – MM1S, calcein-AM fluorescence, 48 h, basal, profiling panel (AID 1165); details: higher = more signal;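 note: viability of MM1S multiple myeloma cells under basal unstimulated conditions; test concentration not given here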
# [15] = calcein-AM signal in unstimulated myeloma cells – cell-based, calcein-AM fluorescence, 48 h, PK04 Diversity Set, profiling panel (AID 1166); details: RPMI8226 myeloma viability, higher = more signal;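 note: cells grown under basal conditions without added stimulus; test concentration not given here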
# [16] = JC-1 mitochondrial signal, unstimulated HepG2 cells – cell-based, JC-1 fluorescence, 24 h, 100 nL compound, profiling panel (AID 1167); details: HepG2 mitochondrial potential, higher = more signal; note: test concentration not given here
# [17] = JC-1 mitochondrial signal, unstimulated adipocytes – cell-based, JC-1 fluorescence, 3T3-L1 adipocytes, 24 h, 100 nL compound, profiling panel (AID 1168); details: JC-1 mitochondrial fluorescence, higher = more signal, called active from +8 up or from −8 down; note: test concentration not given here
# [18] = JC-1 mitochondrial signal, unstimulated myeloma cells – cell-based, JC-1 fluorescence, RPMI8226, 24 h, 100 nL compound, profiling panel (AID 1169); details: JC-1 mitochondrial potential fluorescence, higher = more signal; note: test concentration not given here
# [19] = JC-1 mitochondrial signal, unstimulated MM1S myeloma – cell-based, JC-1 fluorescence, 24 h, 100 nL compound, profiling panel (AID 1170); details: MM1S mitochondrial potential, higher = more signal; note: test concentration not given here
# [20] = resazurin metabolic signal in A549 cells – cell-based, resazurin fluorescence, 24 h, PK04 Diversity Set, profiling panel (AID 1171); details: A549 viability, higher = more signal, called active from +8 up or from −8 down; note: test concentration not given here
# Chain of NADPH oxidase 2 (Homo sapiens) (P04839 whole entry, looked up): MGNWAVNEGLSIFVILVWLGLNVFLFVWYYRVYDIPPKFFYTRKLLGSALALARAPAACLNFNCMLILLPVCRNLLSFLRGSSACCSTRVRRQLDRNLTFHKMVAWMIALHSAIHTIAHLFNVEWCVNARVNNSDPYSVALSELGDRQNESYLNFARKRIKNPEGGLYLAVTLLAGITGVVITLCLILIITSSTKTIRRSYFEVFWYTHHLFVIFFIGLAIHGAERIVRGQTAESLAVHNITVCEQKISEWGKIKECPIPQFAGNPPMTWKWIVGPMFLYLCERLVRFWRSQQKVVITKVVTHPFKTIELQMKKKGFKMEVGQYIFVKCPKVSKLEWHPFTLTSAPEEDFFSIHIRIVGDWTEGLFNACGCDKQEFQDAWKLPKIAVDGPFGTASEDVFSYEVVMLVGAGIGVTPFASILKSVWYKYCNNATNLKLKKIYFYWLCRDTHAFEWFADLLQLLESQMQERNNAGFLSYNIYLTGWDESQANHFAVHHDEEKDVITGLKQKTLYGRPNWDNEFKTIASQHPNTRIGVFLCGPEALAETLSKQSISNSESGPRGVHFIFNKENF
# Chain of NADPH oxidase 4 (Homo sapiens) (Q9NPH5 whole entry, looked up): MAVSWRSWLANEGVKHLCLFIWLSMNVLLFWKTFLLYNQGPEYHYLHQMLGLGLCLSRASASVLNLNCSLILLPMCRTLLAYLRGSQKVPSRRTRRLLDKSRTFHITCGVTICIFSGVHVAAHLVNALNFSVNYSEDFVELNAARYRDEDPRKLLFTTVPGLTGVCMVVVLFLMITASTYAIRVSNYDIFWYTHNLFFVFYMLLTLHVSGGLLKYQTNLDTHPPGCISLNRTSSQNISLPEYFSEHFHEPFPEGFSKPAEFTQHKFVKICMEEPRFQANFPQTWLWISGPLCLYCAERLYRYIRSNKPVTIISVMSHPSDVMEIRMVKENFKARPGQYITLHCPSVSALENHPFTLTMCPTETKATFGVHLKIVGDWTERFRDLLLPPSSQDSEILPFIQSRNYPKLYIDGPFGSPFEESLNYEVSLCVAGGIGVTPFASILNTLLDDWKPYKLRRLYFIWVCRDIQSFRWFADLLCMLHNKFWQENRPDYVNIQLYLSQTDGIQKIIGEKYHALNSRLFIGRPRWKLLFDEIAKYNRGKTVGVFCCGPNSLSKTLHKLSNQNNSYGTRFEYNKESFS
# Chain of NADPH oxidase 5 (Homo sapiens) (Q96PH1 whole entry, looked up): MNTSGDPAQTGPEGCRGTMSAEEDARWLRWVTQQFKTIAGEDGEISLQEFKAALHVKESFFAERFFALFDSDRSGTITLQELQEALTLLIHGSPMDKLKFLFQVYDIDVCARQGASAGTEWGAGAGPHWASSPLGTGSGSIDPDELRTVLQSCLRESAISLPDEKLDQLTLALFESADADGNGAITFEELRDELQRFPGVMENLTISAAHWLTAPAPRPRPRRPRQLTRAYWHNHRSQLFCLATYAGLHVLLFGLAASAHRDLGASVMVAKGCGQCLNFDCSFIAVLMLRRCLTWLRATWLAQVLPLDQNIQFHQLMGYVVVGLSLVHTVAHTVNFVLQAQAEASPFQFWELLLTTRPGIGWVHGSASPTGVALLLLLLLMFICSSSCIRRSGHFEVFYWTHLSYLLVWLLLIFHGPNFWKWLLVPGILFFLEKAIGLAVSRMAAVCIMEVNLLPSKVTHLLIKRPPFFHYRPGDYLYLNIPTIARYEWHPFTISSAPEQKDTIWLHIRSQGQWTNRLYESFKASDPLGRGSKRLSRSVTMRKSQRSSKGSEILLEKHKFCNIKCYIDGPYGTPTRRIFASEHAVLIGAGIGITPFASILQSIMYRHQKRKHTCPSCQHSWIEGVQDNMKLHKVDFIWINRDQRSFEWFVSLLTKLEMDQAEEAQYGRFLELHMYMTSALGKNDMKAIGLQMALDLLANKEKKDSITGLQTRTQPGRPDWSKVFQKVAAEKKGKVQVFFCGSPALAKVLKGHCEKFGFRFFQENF
SMILES,z-score [1],composite z-score [2],z-score [3],z-score [4],z-score [5],z-score [6],z-score [7],z-score [8],z-score [9],z-score [10],z-score [11],z-score [12],z-score [13],z-score [14],z-score [15],z-score [16],z-score [17],z-score [18],z-score [19],z-score [20]
CCCCC(O)C1C=CC2C(=O)NC(=O)C2N1Nc1ccccn1 (stereo not given),-2.16 (inactive),0.235,-0.162 (inactive),0.387 (inactive),-0.343 (inactive),0.483 (inactive),-1.11,-1.48 (inactive),-2.5 (inactive),-2.17,-0.795,-0.291,1.18,0.106,0.0087,-1.68,-0.285 (inactive),0.617,-0.00704,-0.751 (inactive)
NC(=O)N1C(=O)C2C(C1=O)C1C=C(CCCO)C2C(c2ccc(CN3CCCC3)cc2)N1Cc1cccc(OC(F)(F)F)c1 (stereo not given),-0.267 (inactive),-0.101,1.86 (inactive),0.63 (inactive),0.0703 (inactive),0.208 (inactive),-0.267,-1.4 (inactive),-0.76 (inactive),-1.04,0.0272,-0.0602,-0.215,-3.34,-0.614,0.221,-0.348 (inactive),0.708,-0.275,0.657 (inactive)
CN(C)CCCC[C@@H]1NC(=O)[C@@H]2C[C@H](C(=O)NCCCCCCNC(=O)CS)[C@H](c3cccc(OCCO)c3)N2C1=O,-0.0099 (inactive),-0.416,3.24 (inactive),0.681 (inactive),-0.0935 (inactive),0.496 (inactive),1.91,2.03 (inactive),0.84 (inactive),1.84,-0.335,-0.668,1.27,0.843,0.405,1.6,0.252 (inactive),-0.666,-0.871,-0.643 (inactive)
CC(C)CNC(=O)[C@@H]1c2ccccc2C(=O)N(C(C)C)[C@H]1c1ccc(CO)cc1,0.941 (inactive),-0.0559,0.747 (inactive),-0.483 (inactive),-0.758 (inactive),-0.779 (inactive),1.85,-0.215 (inactive),0.443 (inactive),0.887,0.456,1.27,1.15,0.333,1.49,1.49,1.29 (inactive),0.793,-0.357,-0.174 (inactive)
O=C1O[C@H](c2ccccc2)[C@H](c2ccccc2)N2[C@H]1[C@@H](C(=O)NC[C@H](O)c1ccccc1)[C@]1(C(=O)Nc3ccc(C#CCCO)cc31)[C@H]2c1ccccc1OCCO,0.631 (inactive),0.0752,2.45 (inactive),0.612 (inactive),0.478 (inactive),0.786 (inactive),0.288,2.14 (inactive),1.35 (inactive),1.6,-0.661,1.43,-1.12,-0.751,-1.41,-0.864,2.89 (inactive),-0.72,-0.341,1.86 (inactive)
C=CC[C@]1(C(=O)OC)N=C(c2ccc(OCCCO)cc2)O[C@H]1c1ccccc1N=[N+]=[N-],-0.908 (inactive),1.06,30.3 (active),26.5 (active),5.34 (inactive),4.92 (inactive),0.26,-1.89 (inactive),0.988 (inactive),-0.21,-1.22,0.617,-0.491,-0.54,-2.37,0.54,0.147 (inactive),-1.13,0.676,-1.6 (inactive)
CC(C)c1ccc(NN2C(C(O)C(C)C)C=CC3C(=O)N(c4ccccc4)C(=O)C32)cc1 (stereo not given),-0.671 (inactive),0.996,1.37 (inactive),0.83 (inactive),0.42 (inactive),1.37 (inactive),-0.452,-0.862 (inactive),-4.22 (inactive),-4.95,-0.149,-0.0009,-0.463,-0.871,-0.542,-0.419,-1.52 (inactive),-0.692,0.54,-1.28 (inactive)
CCOC(=O)C1=CC[C@@H](c2ccccc2)N(S(=O)(=O)c2ccc(C)cc2)[C@H]1C#N,-0.355 (inactive),-0.081,2.97 (inactive),1.91 (inactive),-0.157 (inactive),0.999 (inactive),-0.769,0.426 (inactive),0.122 (inactive),-0.116,-0.97,-0.84,-0.139,-3.21,-2.32,-0.858,-1.04 (inactive),-0.441,-2.33,0.172 (inactive)

# — PubChem BioAssay
